# From PubChem BioAssay AID662 (National Center for Advancing Translational Sciences (NCATS), 2007)
# The whole screen tested about 71,000 compounds, of which about 1,800 (2.5%) were called active. Entries that show only a call come without a potency. Roughly 26% stayed inconclusive and do not appear here. Only a selection was taken, and actives are over-represented in it overall. A number with no mark means an inactive call. The call rests on the fitted dose curve; in most records, active means well fitted activation curve with a large enough effect in the signal ratio, with a control signal flat (not every such curve was filed as active); inconclusive means small, poorly fitted or top-dose-only effect, or effect the other way, or a change in a side signal; inactive means flat fitted curve, though single readings scatter; the % refers to the signal ratio.
# Assay: Cell signaling CRE-BLA (Fsk stim)
# Conditions: CHO CRE-bla reporter (cAMP response element driving beta-lactamase), forskolin EC10, beta-lactamase ratio; series mostly up to 38.2 µM
# From the text: NIH Molecular Libraries Screening Centers Network [MLSCN]
# NIH Chemical Genomics Center [NCGC]
# Assay Provider: Marshall W. Nirenberg, U.S. National heart lung & blood institute
# Memories persist for different lengths of time, from seconds or minutes to a lifetime. There are two kinds of memory: short-term memory (STM) and long-term memory (LTM). STM lasts for minutes to hours, which maybe mediated by modifications of molecules involved in synaptic functions. LTM lasts for days or longer, and may be due to the formation of new synapses or restructuring of existing synapses. LTM, but not STM, requires gene transcription and synthesis of proteins. CREB (cyclic-AMP Responsive Element Binding Protein) is one of the candidates plays an important role for enhancement of some types of LTM. CREB, a family of transcription factors, regulates the transcription of genes containing cAMP Responsive Elements (CRE). CRE is a nucleotide sequence often found in the promoter regions of genes that are binding sites for CREB.
# Using a beta-lactamase reporter-gene under control of cAMP responsive element, a cell-based assay [CellSensor(TM) CRE-bla CHO developed by Invitrogen Corp.] was used to measure forskolin-induced signaling. Library compounds were measured for their ability to modulate positively or negatively the action of EC10 NKH 477, a water soluble forskolin, on reporter gene activity. Compounds were screened in a titration series in 1536-well format. Positive and negative modulators were identified based on the AC50 values derived from the screening data.
# NCGC Assay Protocol Summary
# 2000 cells/5uL in Opti-MEM medium containing 0.5% dialyzed FBS, 0.1 mM NEAA, 1 mM sodium pyruvate and 10 mM HEPES was dispensed into 1536-well plates and cells were cultured at 37 degrees Celsius overnight. […] And then the plates were incubated at 37 degrees Celsius for 3 hours. 1 uL of CCF4-dye mixture was added to each well. After incubated at room temperature for 2 hours the plates were measured on an EnVision plate reader at Excitation 405nm, Emission1=460nm and Emission 2=530nm. The %Activity was determined from the ratio of 460nm/530nm.
# Keywords: NIH Roadmap, MLSCN, MLSMR, qHTS, NCGC, CRE, beta-lactamase reporter-gene assay.
# Potency means the concentration at half of the fitted maximal effect.
Compound,Potency,"activity change, negative = inhibition"
CCOc1cccc(-n2nnnc2-c2ccc(OC)cc2)c1,12.6 µM (active),
CS(=O)(=O)N(CC(=O)N1CCN(Cc2ccc3c(c2)OCO3)CC1)c1ccc2c(c1)OCO2,inactive,
CCNc1ncc2ncc(=O)n(CCc3ccccc3)c2n1,inactive,
O=C(Nc1ccccc1N1CCN(C(=O)c2ccccc2)CC1)c1ccc2c(c1)OCO2,inactive,
Cc1nc(SCC(=O)Nc2cc(C)on2)c2c3c(sc2n1)CCCC3,2.51 µM (active),
COc1ccc(CNc2ncncc2-c2ccccc2C)c(OC)c1,inactive,
COc1cccc(-n2c(SCC(=O)NC3CCCCC3)nc3n[nH]c(C)c3c2=N)c1,5.01 µM (active),
CCCCCCOC(=O)NCC(O)c1ccccc1 (stereo unspecified),inactive,
CCOc1ccc2nc(SC(CC)C(=O)Nc3cc(C)on3)sc2c1 (stereo unspecified),inactive,
COc1ccc(-c2csc(N3CCN(Cc4ccc5c(c4)OCO5)CC3)n2)cc1,inactive,
CCOc1ccc2nc(N3CCCN(C(=O)Nc4ccccc4C)CC3)c(C#N)cc2c1,inactive,
COc1c(C)cccc1C(=O)Nc1cc(Cl)ccc1N1CCOCC1,inactive,
O=C(CN1CCN(C2CCCCC2)CC1)Nc1ccccc1N1CCCCC1,inactive,
Cn1cc(S(=O)(=O)N2CCC(Cc3ccccc3)CC2)c(=O)n(C)c1=O,inactive,
CCCCC/C=C/C=C/C=O,inactive,
Cn1c(=O)n(C)c2cc(CNc3ccc(N4CCOCC4)c(C(=O)O)c3)ccc21,inactive,
CN1CCN(c2cc(=O)n(-c3ccc(Cl)cc3)c(=O)[nH]2)CC1,inactive,
C=CC(=C)CCC=C(C)C,inactive,
Cc1cc(NC(=O)Cn2nc(C(F)(F)F)c3c2CCCC3)no1,inactive,
C=C(C)Cn1c(SCC(=O)NCc2ccco2)nc2sc3c(c2c1=O)CCC3,inactive,
COC(=O)[C@@]1(Cc2ccc(F)cc2)[C@H]2c3cc(C(=O)N4CCCC4)n(Cc4ccc(OC(F)(F)F)cc4)c3C[C@H]2CN1C(=O)c1ccccc1,inactive,
COc1ccc(Oc2ncc3nc(-c4ccc(F)cc4)c(=O)n(C)c3n2)cc1,inactive,

Compound,Potency,"activity change, negative = inhibition"
CCOC(=O)NC(C(F)(F)F)(C(F)(F)F)P(=O)(c1ccccc1)c1ccccc1,inactive,
Cc1ccc(Br)cc1,inactive,
COc1ccccc1NC(=O)C1=C(C)NC2=C(C(=O)CCC2)C1c1ccc(C)o1 (stereo unspecified),inactive,
O=c1c(CCc2ccccc2)nc2cnc(N3CCNCC3)nc2n1Cc1cccs1,12.6 µM (active),
Cc1cc(N(C)C)cc(C)[n+]1[O-],inactive,
c1ccc(-n2ncc(-c3nn[nH]n3)n2)cc1,inactive,
COCCOC(=O)C1=C(C)NC(=O)CC1c1cc2c(cc1Br)OCO2 (stereo unspecified),inactive,
CCOc1ccc(Cn2c(SCCCCC#N)nc3c2c(=O)n(C)c(=O)n3C)cc1OCC,10 µM (active),
Cc1cc(NC(=O)CCC2COc3ccccc3O2)no1 (stereo unspecified),inactive,
CCOc1ccccc1Nc1nnc(SCC(=O)Nc2cc(C)on2)s1,inactive,
COc1ccc(Oc2ncc3nc(C)c(=O)n(-c4ccccc4)c3n2)cc1,inactive,
COc1ccc(OC)c2[nH]c(=O)c(CCNC(=O)C(C)(C)C)cc12,inactive,
O=P(O)(CN1CCCCC1)CN1CCCCC1,inactive,
CCOc1ccc(C(=O)Nc2cc(OC)ccc2OC)cc1,inactive,
O=C1c2ccccc2-c2ncnc3c(N4CCOCC4)cc(N4CCOCC4)c1c23,2.51 µM (active),
CCC[C@@H]1C[C@@]1(CCC)[C@@H](NC(=O)c1ccccc1)c1ccc(C(=O)OC)cc1,inactive,
O=C(CCCOc1ccccc1)Nc1cccc(C(=O)O)c1,inactive,
COC(=O)[C@@]1(Cc2ccc(OC)cc2)[C@H]2c3cc(C(=O)N4CCCC4)n(Cc4ccc(OC(F)(F)F)cc4)c3C[C@H]2CN1C(=O)c1ccccc1,inactive,
COc1cc(Cl)c(C)cc1NC(=O)CSc1nnc(-c2cccnc2)n1Cc1ccco1,inactive,
CC(=O)N1CCC(C(=O)Nc2nc(-c3ccccc3)ns2)CC1,10 µM (active),
O=C(Nc1ccccc1N1CCN(c2ccccc2)CC1)c1cccc(F)c1,inactive,
O=C(CC1(O)C(=O)N(CN2CCOCC2)c2ccccc21)c1ccccc1 (stereo unspecified),inactive,

Compound,Potency,"activity change, negative = inhibition"
CS(=O)(=O)N1CCN(C(=O)Cc2ccccc2)CC1,inactive,
O=C1c2cccnc2C(=O)N1Cc1cccs1,inactive,
O=C(NCc1ccccc1)[C@H]1C[C@@H]1[C@H](NP(=O)(c1ccccc1)c1ccccc1)c1ccccc1,inactive,
O=C(CN1C(=O)C2C3C=CC(C3)C2C1=O)NCC1COc2ccccc2O1 (stereo unspecified),inactive,
CCOC(=O)c1sc(=S)n(-c2cccc(OC)c2)c1N,inactive,
CCn1cc(C(=O)N2CCN(C3CCCCC3)CC2)c2cc(OC)c(OC)cc2c1=O,10 µM (active),
CCOC(=O)c1cnc(-n2nc(C)cc2C)nc1Nc1cccc(C(C)=O)c1,inactive,
COC(=O)[C@@]1(Cc2ccc(F)cc2)[C@H]2c3cc(C(=O)N4CCCC4)n(C[C@H](O)CO)c3C[C@H]2CN1C(=O)c1ccccc1,inactive,
c1cnn(-c2cc(N3CCOCC3)ncn2)c1,inactive,
COc1cccc(Nc2ncc3ncc(=O)n(C4CC4)c3n2)c1,inactive,
O=C(C(Cc1ccccc1)n1cccc1)N1CCN(C2CCCCC2)CC1 (stereo unspecified),inactive,
COc1ccc(C(=O)n2nc(-c3ccc(Cl)cc3)nc2N)cc1OC,2 µM (active),
COc1ccc(-n2nnc3c(=O)n(CC(=O)OCc4ccccc4)cnc32)cc1,inactive,
CC(C)(C)OC(=O)c1c(N)n(CCCN2CCCC2=O)c2nc3ccccc3nc12,10 µM (active),
Nc1nnc(C2CCCC2)s1,inactive,
CC1CCc2sc3nc(N4CCN(CCO)CC4)n4ncnc4c3c2C1 (stereo unspecified),5.01 µM (active),
CCc1ccc(N(CC)c2ncnc3nc[nH]c23)cc1,inactive,
CCCn1c(=NC(C)=O)c(C(=O)OCC)cc2c(=O)n3ccccc3nc21,10 µM (active),
COC(=O)[C@H]1C[C@@H]1[C@H](NC(=O)Oc1ccc(F)cc1)c1ccccc1,inactive,
COc1cccc(-n2c(Cc3cc(=O)[nH]c(=O)[nH]3)nnc2SCC(=O)Nc2ccccc2)c1,inactive,
Cn1c(-c2ccc(C(=O)c3ccccc3)s2)nc2ccccc21,2 µM (active),
O=C(CCC(=O)OCC(F)(F)C(F)F)NCc1ccccc1,inactive,

Compound,Potency,"activity change, negative = inhibition"
O=C(CN1CCOCC1)Nc1c(-c2ccccc2)c2cc(Br)ccc2[nH]c1=O,inactive,
C=CCn1c(CC(=O)Nc2cccc(OC)c2)nnc1SCC(=O)NC1CCCCC1,inactive,
CCCc1cc(=O)[nH]c(SCC(=O)OCc2ccccc2)n1,inactive,
COc1ccccc1-c1nnc(SCC(=O)Nc2cc(C)on2)o1,inactive,
COc1cc(OC)c(NC(=O)c2ccc(Br)o2)cc1Cl,,19.3% [at 7.6 µM]
COc1cc2c(cc1OC)C(c1ccc(C)o1)CC(=O)N2 (stereo unspecified),inactive,
O=C(O)CC(C(=O)O)C(CC(=O)O)C(=O)O (stereo unspecified),inactive,
CC1CCCC(N2CCN(C(=O)c3ccc(F)cc3)CC2)C1 (stereo unspecified),inactive,
CCc1c(O)nc(SCC(=O)N2CCCCC2)n(-c2ccccc2C)c1=O,inactive,
CCc1cccc(C)c1NC(=O)CSc1nnc(-c2ccco2)n1N,inactive,
CCCCCCCCCCCC(=O)O,inactive,
CC(C)CCNc1nc(N2CCCC2)c2c(c1C#N)CCN(C)C2,inactive,
CCn1cc(C(=O)NCC2COc3ccccc3O2)c2cc(OC)c(OC)cc2c1=O (stereo unspecified),1.58 µM (active),
O=C(O)c1c(Br)c(Br)c(Br)c(Br)c1C1c2ccc(O)cc2Oc2cc(O)ccc21,,4.42% [at 7.6 µM]
c1ccc(-c2oc3ncnc(N4CCOCC4)c3c2-c2ccccc2)cc1,inactive,
COc1ccc(OC)c(NC(=O)CSc2nc(N)c(-c3ccccc3)c(=O)[nH]2)c1,12.6 µM (active),
CCOc1cccc(-c2nnc3sc(COc4ccc(OC)cc4)nn23)c1,inactive,
CCOC(=O)NCc1ccc2c(c1)OCO2,inactive,
O=C(Nc1ccccc1N1CCCCC1)c1cccc(F)c1,12.6 µM (active),
Cc1nn(-c2ccccc2)c2sc(C(=O)N(Cc3ccco3)C(C)C(=O)NC(C)(C)C)cc12 (stereo unspecified),1.58 µM (active),
COC(=O)c1ccc(OC(=O)c2nn(C)cc2Cl)c(OC)c1,inactive,
CCCCNC(=O)CSc1nccn1Cc1ccccc1,inactive,

Compound,Potency,"activity change, negative = inhibition"
Cc1ccc(CCn2c3c(c4ccccc42)CN(C)CC3)cn1,inactive,
O=C(Nc1ccccc1)N[C@H]1C[C@H](C(=O)O)Nc2cc(Cl)cc(Cl)c21,inactive,
COc1ccc(-n2c(SC)nc(O)cc2=O)cc1,,-26.5% [at 7.6 µM]
Cc1cccc(C(=O)O)c1[N+](=O)[O-],inactive,
COc1ccc(CNc2ncncc2-c2ccccc2OC)c(OC)c1,inactive,
O=c1c2[nH]c3ccc(Cl)cc3c2ncn1Cc1ccccn1,3.98 µM (active),
COc1cc(-c2nn3c(-c4cccc(C)c4)nnc3s2)cc(OC)c1OC,1.58 µM (active),
COCCn1c(=O)c(-c2cccs2)nc2cncnc21,12.6 µM (active),
NC(=O)c1ccccc1NC(=O)c1ccccc1F,inactive,
Cc1ccccc1NC(=O)CNc1ccccc1N1CCCCC1,inactive,
COC(=O)c1ccc(CSc2nc3ccccc3c(=O)n2-c2cccc(OC)c2)o1,5.01 µM (active),
CCNc1nc(SCCOc2ccccc2)nc(N(C)C)n1,3.98 µM (active),
Cc1ccc(C(=O)OCC(=O)NCc2ccc3c(c2)OCO3)s1,inactive,
CCOC(=O)c1cnc(-n2nc(C)cc2C)nc1-n1nc(C)cc1C,inactive,
CCOC(=O)C1CCc2nc3ccccc3c(=O)n21 (stereo unspecified),inactive,
CCCCC(CC)CN (stereo unspecified),inactive,
CSc1nnc(CNC(=O)c2ccccc2)n1-c1ccc(F)cc1,inactive,
CCNc1ncc2ncc(=O)n(Cc3cccc(OC)c3)c2n1,inactive,
